Screens deposited in PubChem by National Center for Advancing Translational Sciences (NCATS).
Compounds with a hit are over-represented: about 17% of the library has one in this group of screens.
HT1080 IDH1KD tx = kills HT-1080 cells with IDH1 knockdown; Potency, µM (top dose mostly 46.1 µM), without a hit: at the highest dose activity, negative = toxicity, usual class: cytotoxic; AID 686971; 360,000 tested, 2% active; HT-1080 IDH1 knockdown viability, ATP luminescence, 48 h;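 also: 0% = DMSO wells and -100% = cell-free medium wells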
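In this qHTS, HT-1080 cells depleted of IDH1 are exposed for 48 h at 37 °C to compound titrations. Toxicity is scored from CellTiter-Glo luminescence, with DMSO as full viability and medium alone as none.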
TGFb inhibitor = blocks TGF-b signaling; HepG2 CAGA-GFP TGF-b/SMAD3 reporter, GFP fluorescence, 18 h; TGF-beta stimulated, 500 pg/mL final; Potency, µM (titrated, usually from 46.1 µM), for the others: top-dose activity, negative = inhibition, most hits filed as inhibitors; 410,000 tested, 1.2% active; also: % is scaled to controls: 0 for no effect and ±100 for the full control effect; nearly all actives have a fitted effect of over 65% in size
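Cell-based qHTS in HEPG2 carrying a CAGA-GFP Smad reporter; compounds added before 500 pg/mL final TGF-beta, 18 h incubation at 37 degrees C, GFP fluorescence quantified per cell by imaging cytometry.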
HepG2 tox = kills HepG2 cells in TGF-b inhibitor counter-screen. AID 588856. 410,000 tested, 0.76% active. Potency, µM (titrated, usually from 46.1 µM), for the others: at the highest dose activity change, negative = cytotoxicity, usual class: cytotoxic. HepG2 CAGA-GFP viability, ATP luminescence, 18 h
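HepG2 CAGA-GFP cells (1000/well, DMEM with 1% FBS) received compound, then TGF-beta at 500 pg/mL final, and were incubated 18 hours at 37 degrees C. Viability was read by CellTiter-Glo luminescence. Media-only wells were set as complete cell-killing and DMSO as no toxicity.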
HT1080-NT tox = kills 2HG-producing HT-1080-NT fibrosarcoma cells | 360,000 tested, 1.6% active | Potency, µM (top dose mostly 46.1 µM), for inactives: at the highest dose activity, negative = less viability, usual class: cytotoxic | HT-1080-NT fibrosarcoma viability, CellTiter-Glo ATP luminescence, 48 h | AID 686970;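 also: NT is the 2HG producing partner of a matched IDH1 knockdown line; 0% = DMSO-treated cells and -100% = media-only wells without cells; nearly all actives have a fitted effect of over 55% in size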
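Luminescent CellTiter-Glo readout after 48 hours of compound exposure at 37 degrees C defined viability of HT-1080-NT cells. Activity was normalized to DMSO wells and cell-free media wells; concentration-response curves were fitted and assigned curve classes.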
TDP1 cell noCPT = qHTS for Inhibitors of human tyrosyl-DNA phosphodiesterase 1 (TDP1): qHTS in cells in absence of CPT. AID 686978, 2013. Potency, µM (top dose mostly 46.2 µM), without a hit: at the top dose activity change, negative = growth inhibition, actives largely listed as inhibitors. 420,000 tested, 15% active. DT40 Tdp1-/- hTDP1 cells, no CPT, ATP luminescence, 48 h; also: % is scaled to controls: 0 for no effect and ±100 for the full control effect; nearly all actives have a fitted effect of over 55% in size
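Compound effects on proliferation are scored in DT40 Tdp1-/-;hTDP1 cells in the absence of CPT. ATP levels (CellTiter-Glo luminescence) are recorded after a ≥48 hr, 37 °C incubation.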
DT40 TDP1 CPT = DT40-hTDP1 cell growth loss with CPT. chicken DT40 Tdp1-/-;hTDP1 cells + 20 nM CPT, ATP luminescence, 48 h. Potency, µM (series often up to 46.2 µM), for inactives: top-dose activity change, negative = growth inhibition, hits mostly inhibitors. 420,000 tested, 12% active; also: % is scaled to controls: 0 for no effect and ±100 for the full control effect; nearly all actives have a fitted effect of over 55% in size
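Cell growth measured by CellTiter-Glo luminescence after a minimum 48 h, 37 C compound exposure with 20 nM CPT in Tdp1-knockout DT40 cells stably expressing hTDP1, seeded 400/well; qHTS titration format.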
* marks the source's active call; other numbers are inactive results. Calls follow the shape of the dose curve; as a rule, active = well fitted curve in the direction sought with a large enough effect; inconclusive = small, poorly fitted or top-dose-only effect, or another doubt; inactive = no such curve, though single readings can be large; an effect the other way counts as inactive or inconclusive. Potency is read from the fitted curve at half-maximal effect.

CC(=O)Nc1ccc(Nc2ncnc3c2c(-c2ccccc2)cn3-c2ccc(C)c(Cl)c2)cc1 was read as TGFb inhibitor inconclusive, HepG2 tox -66%, TDP1 cell noCPT 8.2µM* and DT40 TDP1 CPT 9.2µM*.
Screening [N-]=[N+]=Nc1nc2c(N)ncnc2n1C1OC(CO)C(O)C1O (stereo not drawn) returned TDP1 cell noCPT 0.58µM* and DT40 TDP1 CPT 0.41µM*.
Screening O=C(CSCc1c(Cl)cccc1Cl)Nc1ccccc1C(=O)N1CCOCC1 returned HT1080 IDH1KD tx -8%, TGFb inhibitor 10%, HepG2 tox -25%, HT1080-NT tox 0%, TDP1 cell noCPT 21µM* and DT40 TDP1 CPT inconclusive.
`N#CC(C#N)=Cc1cc2ccccc2nc1N1CCOCC1` gave HT1080 IDH1KD tx 3%, TGFb inhibitor inconclusive, HepG2 tox -3%, HT1080-NT tox 5%, TDP1 cell noCPT 10µM* and DT40 TDP1 CPT 13µM*.
For Cc1cc(C(=O)Nc2nc3c(s2)CCCC3)cs1 the results were HT1080 IDH1KD tx inconclusive, TGFb inhibitor -3%, HepG2 tox -7%, HT1080-NT tox 6.3µM*, TDP1 cell noCPT inconclusive and DT40 TDP1 CPT inconclusive.
COC(=O)c1ccc(NC(=O)c2ccccc2NS(C)(=O)=O)cc1 was read as HT1080 IDH1KD tx -9%, TGFb inhibitor -11%, HepG2 tox -19%, HT1080-NT tox -18%, TDP1 cell noCPT inconclusive and DT40 TDP1 CPT inconclusive.
Screening CCC(OC(=O)CNS(=O)(=O)c1ccccc1)C(=O)c1ccccc1 (stereo not drawn) returned HT1080 IDH1KD tx 1%, TGFb inhibitor 9%, HepG2 tox -1%, HT1080-NT tox 0%, TDP1 cell noCPT -24% and DT40 TDP1 CPT 0%.
Cc1cccc(N2CCN(C(=O)CSCc3c(C)noc3C)CC2)c1C was read as HT1080 IDH1KD tx inconclusive, TGFb inhibitor -12%, HepG2 tox -14%, HT1080-NT tox 4%, TDP1 cell noCPT 7.3µM* and DT40 TDP1 CPT 21µM*.
`Cc1oc2cc3oc(=O)c(CCC(=O)NCc4ccccn4)c(C)c3cc2c1C` gave HT1080 IDH1KD tx 7%, TGFb inhibitor 11%, HepG2 tox -5%, HT1080-NT tox 6%, TDP1 cell noCPT -87% and DT40 TDP1 CPT inconclusive.
For COc1ccc(-c2cc(=O)c3cc(OC)ccc3o2)cc1 the results were HT1080 IDH1KD tx 7%, TGFb inhibitor 2%, HepG2 tox 3%, HT1080-NT tox 9%, TDP1 cell noCPT -21% and DT40 TDP1 CPT 4%.
For O=C(COc1cccc(C(F)(F)F)c1)Nc1cccc(S(=O)(=O)NC2=NCCCCC2)c1 the results were HT1080 IDH1KD tx -4%, TGFb inhibitor -17%, HepG2 tox -16%, HT1080-NT tox -13%, TDP1 cell noCPT 26µM* and DT40 TDP1 CPT 23µM*.
For CC(C)C[C@@H]1CN=C(N)N1C[C@@H]1CCCN1C[C@@H](C(C)C)N1C[C@@H](Cc2ccccc2)N(CCCC2CCCC2)C1=N the results were HT1080 IDH1KD tx 0%, TGFb inhibitor -3%, HepG2 tox -1%, HT1080-NT tox 6%, TDP1 cell noCPT inconclusive and DT40 TDP1 CPT inconclusive.
For CCOc1nc(N2CCCCC2)nc(-n2cc(-c3ccccc3)nn2)n1 the results were HT1080 IDH1KD tx 23%, TGFb inhibitor -18%, HepG2 tox -5%, HT1080-NT tox 21%, TDP1 cell noCPT 18µM* and DT40 TDP1 CPT 16µM*.
